Rows were chosen to be rich in hits. Some 0.81% of all compounds tested hit in one or more screens of this group.
NCOA2 inhibitor = inhibition of GAL4-SRC2 driven luciferase reporter, primary screen, SRC2 inhibitor project, cell-based, luminescence | inhibition, % at 9 µM | AID 651957, 2012 | 370,000 tested, 0.17% active | Nuclear receptor coactivator 2 (Homo sapiens), Q15596 | HEK293 GAL4-SRC2 luciferase reporter;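 active means inhibition above the mean inhibition of all tested compounds plus 3 SD, set per campaign, cut at about 52% in these data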
SRC3 inh = SRC3 coactivator transcriptional activity inhibitors, primary screen, cell-based, luminescence; HEK293 GAL4-SRC3 luciferase reporter; Nuclear receptor coactivator 3 (Homo sapiens), Q9Y6Q9; inhibition, % at 3.6 µM; 360,000 tested, 0.17% active;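 active means inhibition above a per-campaign cutoff, the mean of all compounds plus 3 SD, cut at about 60% in these data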;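 further: higher means less SRC3-driven luciferase light from the GAL4 reporter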
COUP-TFII inh = NR2F2 transcriptional activity inhibitors, primary screen, cell-based, luciferase reporter, HEK293T, luminescence; inhibition, % at 8.6 µM; AID 686940, 2013; COUP transcription factor 2 (Homo sapiens), P24468; 370,000 tested, 0.7% active; HEK293T NGFI-A luciferase reporter;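 active means inhibition above a per-plate cutoff, mean inhibition of test wells between control levels plus 3 SD, cut at about 38% in these data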;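 further: cells cotransfected with COUP-TFII expression vector driving the NGFI-A reporter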
Target sequence (P24468 whole entry, looked up): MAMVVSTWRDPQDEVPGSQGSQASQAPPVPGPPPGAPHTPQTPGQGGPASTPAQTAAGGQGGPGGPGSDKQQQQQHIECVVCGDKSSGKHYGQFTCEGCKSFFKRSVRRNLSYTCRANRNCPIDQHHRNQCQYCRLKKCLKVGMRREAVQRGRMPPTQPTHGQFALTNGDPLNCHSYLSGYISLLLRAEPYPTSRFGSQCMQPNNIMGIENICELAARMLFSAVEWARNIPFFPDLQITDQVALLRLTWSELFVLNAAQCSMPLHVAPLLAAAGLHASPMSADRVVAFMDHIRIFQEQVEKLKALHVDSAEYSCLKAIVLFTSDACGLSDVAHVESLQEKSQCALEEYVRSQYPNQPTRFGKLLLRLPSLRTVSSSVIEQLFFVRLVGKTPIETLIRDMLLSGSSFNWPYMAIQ
SRC1 inh = SRC1 coactivator transcriptional activity inhibitors, primary screen, cell-based, luminescence; Nuclear receptor coactivator 1 (Homo sapiens), Q15788; HEK293 GAL4-SRC1 luciferase reporter; inhibition, % at 3.6 µM; 360,000 tested, 0.12% active; AID 588354, 2011;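 active means inhibition above the campaign mean plus 3 SD, with each screening campaign given its own cutoff, cut at about 60% in these data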
LRH-1 inv ag = LRH-1 (NR5A2) inverse agonists, primary screen, cell-based, luminescence, HEK293T, StAR-luciferase reporter; Nuclear receptor subfamily 5 group A member 2 (Homo sapiens), O00482; LRH-1 transfected, 24 h; inhibition, % at 3.6 µM; 360,000 tested, 0.13% active; AID 602396, 2012;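 active means inhibition above the mean inhibition of all tested compounds plus 3 SD, cut at about 73% in these data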
A number is an active result; i = inactive; nt = no result shown.

SMILES	NCOA2 inhibitor	SRC3 inh	COUP-TFII inh	SRC1 inh	LRH-1 inv ag
c1coc(-c2ccc3nncn3c2)c1	i	i	i	i	i
O=C(Nc1ccc(F)c(Cl)c1)c1cc(C2CCCCN2C(=O)c2ccc(Cl)cc2)on1 (centres undefined)	i	i	i	i	i
COc1ccccc1NS(=O)(=O)c1ccc(-c2cnc(C3CC3)o2)cc1	i	i	i	i	i
c1ccc(-c2nnc(-c3ccccn3)nc2NC2CCCCC2)cc1	i	78	i	i	i
COc1cccc2c1C(=O)c1c(O)c3c(c(O)c1C2=O)C[C@@](O)(C(=O)CO)C[C@@H]3OC1CC(N)C(O)C(C)O1 (some centres undefined)	i	i	i	i	78
COc1ccc(C2C(O)C(c3c[nH]c4ccccc34)=NN2C(=O)CCl)cc1 (centres undefined)	73	i	i	i	i
COc1cccc(/C=C/C(=O)OCC(=O)N2CCCC2)c1OC	i	86	i	i	i
Cc1cccc(-n2c(CNC(=O)c3ccccc3)nnc2SCC(=O)Nc2nccs2)c1	i	i	i	i	85
N#Cc1cc2c(nc1SCC(N)=O)CCCCC2	i	i	i	i	i
CCC(=O)Nc1nc(-c2ccc3c(c2)CC(C)N3S(C)(=O)=O)cs1 (centres undefined)	i	i	i	i	i
COc1ccc(S(=O)(=O)Nc2ccc3c(c2)OCO3)cc1OC	i	i	i	i	i
Cc1ccc(OCc2nnc(SCc3cc(=O)[nH]c4ccccc34)n2-c2ccccc2)cc1	i	i	i	i	i
O=c1[nH]c(=O)n(C2CC(O)C(CO)O2)cc1Br (centres undefined)	i	i	i	i	i
CCN(CC)CCNc1ccc(C)c2sc3ccc(O)cc3c(=O)c12	i	64	i	63	i
COc1ccccc1Cn1c(C)nc2ccccc21	i	i	i	i	i
Cn1c(/C(C#N)=C/c2ccc(-c3ccc(S(N)(=O)=O)cc3)o2)nc2ccccc21	i	68	i	i	i
Nc1cc2ccncc2c2ccccc12	i	i	i	67	i
Cc1cnc(Sc2ncccc2[N+](=O)[O-])nc1	i	i	i	i	i
Cc1nnc(SCC(=O)Nc2sc3c(c2C(N)=O)CCCC3)[nH]c1=O	i	i	i	i	i
C=CCNc1nc2c(c(=O)n(C)c(=O)n2C)n1CCCCCC	i	i	61	i	i
O=C(Nc1ccccc1Oc1ccccc1)c1cc([N+](=O)[O-])ccc1Cl	55	i	i	i	i
O=C(/C=C/c1ccccc1)CC(O)(c1ccccc1)C(F)(F)F (centres undefined)	i	72	i	i	i
COc1ccc(C(=O)NCC(=O)OCc2c(Cl)cccc2Cl)cc1OC	i	66	i	i	i
Cc1ccc(-n2nnnc2Sc2ccc(S(=O)(=O)NCCN(C)C)cc2[N+](=O)[O-])cc1	i	67	i	i	i
CCCC(=O)N1CCN(c2ccc(NC(=O)c3cc4ccccc4o3)cc2Cl)CC1	i	76	i	i	i
SMILES	NCOA2 inhibitor	SRC3 inh	COUP-TFII inh	SRC1 inh	LRH-1 inv ag
O=C(NC1CCCCC1)C(c1cccnc1)N(C(=O)CCl)c1cccc(Cl)c1 (centres undefined)	57	69	i	i	i
CCc1cc[n+](C2=C([O-])c3ccccc3C(=O)/C2=N\S(=O)(=O)c2cccs2)cc1	i	i	i	i	i
COc1cccc(CN(C)CC(=O)Nc2cccc(S(=O)(=O)N(C)c3ccccc3)c2)c1OC	i	i	i	i	i
O=C1NC(=O)C(c2ccc(F)cc2)N1 (centres undefined)	i	89	i	90	89
O=C(Nc1cccc(S(=O)(=O)Nc2ccc(Cl)cc2)c1)c1ccc(Cl)nc1	i	i	82	i	i
Cc1ccc(COc2ccc(/C=N/NC(=O)c3ccc(CN4CCOCC4)cc3)cc2)cc1	i	i	i	i	i
CC(Oc1ccc(Br)cc1)C(=O)Nc1ccncc1 (centres undefined)	i	i	i	i	i
Cc1ccnc2c1ccc1c(C)ccnc12	nt	75	nt	77	93
CCc1ccc(/C=C2\SC(=S)N(CCCC(=O)Nc3ccccn3)C2=O)cc1	57	i	i	i	i
COc1ccccc1C(C)NC(=O)c1ccc(S(=O)(=O)NCc2ccco2)cc1 (centres undefined)	i	i	i	i	i

Screening results: PubChem, The Scripps Research Institute Molecular Screening Center
